Source: PubChem BioAssay
AMA1-RON2 inh: AMA1-RON2 (P. falciparum) interaction inhibition; AlphaScreen AMA1-biotinylated RON2 peptide binding; Potency, µM (doses to about 58.2 µM), for the others: at the highest dose activity change, negative = inhibition, actives largely listed as inhibitors; 360,000 tested, 0.2% active; AID 720542;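 also: 0% = vehicle wells and -100% = peptide control; nearly all actives have a fitted effect of over 45% in size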
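AMA1 (3D7) with his tag at 25 nM final met compounds first, then biotinylated RON2 peptide at 25 nM; detection used donor plus acceptor beads, 10 µg/mL apiece, read by AlphaScreen after 30 min at room temperature.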
FMDV inh: antivirals against foot and mouth disease virus; FMDV antiviral cell-based qHTS; Potency, µM (top dose mostly 57.9 µM), inactives show at the top dose activity change, negative = inhibition, actives largely listed as inhibitors; AID 1159524; 410,000 tested, 1.2% active; calls by dose curve; tested in HEK293T cells; also: read-out not given here; nearly all actives have a fitted effect of over 45% in size
AmpC detergent: inhibitors of E. coli AmpC beta-lactamase with detergent | AmpC hydrolysis of nitrocefin, absorbance 480 nm, 0.01% Triton | P00811 | 370,000 tested, 0.041% active | AID 485294 | Potency, µM (series often up to 114 µM), for the others: at the top dose activity change, negative = inhibition, usual class: inhibitors;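 also: 0% = no-compound wells and -100% = no-enzyme wells; nearly all actives have a fitted effect of over 25% in size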
Target sequence (P00811 whole entry, looked up): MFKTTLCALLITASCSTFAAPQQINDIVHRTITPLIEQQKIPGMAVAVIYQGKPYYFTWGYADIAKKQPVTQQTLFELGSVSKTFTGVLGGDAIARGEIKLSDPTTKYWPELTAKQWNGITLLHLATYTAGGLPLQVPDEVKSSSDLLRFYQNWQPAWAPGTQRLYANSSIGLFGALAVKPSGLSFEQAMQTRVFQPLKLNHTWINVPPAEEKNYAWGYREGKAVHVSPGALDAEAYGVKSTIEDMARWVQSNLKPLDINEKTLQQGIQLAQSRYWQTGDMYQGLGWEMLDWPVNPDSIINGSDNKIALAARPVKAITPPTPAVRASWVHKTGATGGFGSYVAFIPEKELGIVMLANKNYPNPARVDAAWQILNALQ
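20 mM phosphate pH 7.0 + 0.01% (detergent screen) or 0.0001% Triton X-100; 5.3 nM AmpC reagent; cpd preinc 15 min RT; nitrocefin (800 uM stock) to start; A480 q20 s × 4 min; Activity was normalised to no-enzyme and no-compound control wells.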
Sm TGR inh: inhibitors of Schistosoma mansoni thioredoxin glutathione reductase | Q962Y6 | purified TGR, DTNB reduction, TNB absorbance 405 nm | Potency, µM (doses to about 114 µM), inactives show at the top dose activity change, negative = inhibition, hits mostly inhibitors | 360,000 tested, 3% active | AID 485364; also: nearly all actives have a fitted effect of over 60% in size
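Kinetic colorimetric format: TGR-catalysed, NADPH-driven DTNB reduction monitored via TNB absorbance. Enzyme dispensed at 20 nM; compound exposure 15 min at room temperature before reaction start.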
AmpC inh no detg: blocks E. coli AmpC beta-lactamase in detergent-free assay | AmpC nitrocefin hydrolysis, absorbance 480 nm, 0.0001% Triton | 330,000 tested, 0.52% active | P00811 | Potency, µM (series often up to 57.1 µM), for the others: top-dose activity change, negative = inhibition, actives largely listed as inhibitors;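 also: plate controls were no compound for no effect and no enzyme for full effect; nearly all actives have a fitted effect of over 20% in size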
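20 mM phosphate pH 7.0 + 0.01% (detergent screen) or 0.0001% Triton X-100; 5.3 nM AmpC reagent; cpd preinc 15 min RT; nitrocefin (800 uM stock) to start; A480 q20 s × 4 min; Activity was normalised to no-enzyme and no-compound control wells.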
Active calls of the source: *. An excerpt weighted towards active compounds, which were near 4.1% of everything screened. Unless noted, calls follow the shape of the dose curve; as a rule, active = well fitted curve in the direction sought with a large enough effect; inconclusive = small, poorly fitted or top-dose-only effect, or another doubt; inactive = no such curve, though single readings can be large; an effect the other way counts as inactive or inconclusive. Unless noted, % is scaled to controls: 0 for no effect and ±100 for the full control effect; potency is read from the fitted curve at half-maximal effect.

Screening CN(C)/N=C/c1cc([N+](=O)[O-])ccc1O returned AMA1-RON2 inh 67%, FMDV inh 19%, AmpC detergent -1%, Sm TGR inh -10% and AmpC inh no detg -18%.
For CCOc1ccc(NC(=O)CSC2=Nc3ccccc3C3=NC(Cc4ccccc4)C(=O)N23)cc1 (stereo not given) the results were FMDV inh 3%, AmpC detergent -7% and Sm TGR inh 8%.
For COc1ccc(C(=O)N2CCC3(CC2)CN(c2ncccn2)C3)cc1 the results were FMDV inh -11%.
Screening Cc1ccc(N2C(=O)[C@@H]3[C@H](C2=O)[C@H]2C=CC=NN2[C@@H]3C(=O)Nc2ccc(Cl)cc2)cc1 returned AMA1-RON2 inh -18%, FMDV inh 0%, AmpC detergent -3%, Sm TGR inh -35% and AmpC inh no detg 18%.
Screening N#Cc1sc2nc(C3CC3)cc(-c3ccccc3)c2c1N returned AMA1-RON2 inh 83%, FMDV inh 0%, AmpC detergent inconclusive, Sm TGR inh 9% and AmpC inh no detg -25%.
CCCS(=O)(=O)c1c(S(=O)(=O)CCC)c2c(N)cccn2c1C(=O)c1ccccc1 was read as AMA1-RON2 inh 4%, FMDV inh 1%, AmpC detergent -1%, Sm TGR inh 50µM* and AmpC inh no detg -25%.
Screening Cc1ccc(S(=O)(=O)N2CCN(C(=O)/C=C/c3ccco3)CC2)cc1 returned AMA1-RON2 inh 7%, FMDV inh -18%, AmpC detergent -5%, Sm TGR inh 50µM* and AmpC inh no detg 7%.
For CCCCCOc1ccc(C)cc1CN(CCCl)CCCl the results were AMA1-RON2 inh 1%, FMDV inh -4%, AmpC detergent -8%, Sm TGR inh 11µM* and AmpC inh no detg 17%.
O=C(Cn1cc(S(=O)(=O)c2ccc(F)cc2)c(=O)c2cc3c(cc21)OCO3)Nc1ccccc1 was read as FMDV inh -6%, AmpC detergent -1% and Sm TGR inh -7%.
Screening N#Cc1ccccc1NC(=O)CSc1ncn[nH]1 returned FMDV inh -17%, AmpC detergent 5% and Sm TGR inh 4%.
For COc1ccc(NC(=O)CSc2oc(-c3ccc(C)cc3)nc2S(=O)(=O)c2ccc(C)cc2)c(OC)c1 the results were FMDV inh 7%, AmpC detergent -6% and Sm TGR inh 50µM*.
COC(=O)[C@]12CCCCC=C1N(Cc1ccc(Cl)cc1Cl)C(=O)[C@H](CC(=O)NCc1ccc(OC)c(OC)c1)C2 was read as AMA1-RON2 inh -24% and FMDV inh 32µM*.
For COc1ccc(-c2nc(CS(=O)CC(=O)NCc3ccc(Cl)cc3)c(C)o2)cc1 (stereo not given) the results were AMA1-RON2 inh 0%, FMDV inh -18%, AmpC detergent inconclusive, Sm TGR inh inconclusive and AmpC inh no detg 121%.
`Cc1ccn2c(=O)nc(SCC(=O)NCc3ccccc3)nc2c1` gave AMA1-RON2 inh -1%, FMDV inh -8%, AmpC detergent inconclusive, Sm TGR inh -1% and AmpC inh no detg -19%.
For CCOC(=O)c1[nH]c(C)c(/C(O)=C2\C(=O)C(=O)N(CCN(C)C)C2c2ccco2)c1C (stereo not given) the results were AMA1-RON2 inh 7%, FMDV inh -9%, AmpC detergent 7%, Sm TGR inh 56µM* and AmpC inh no detg -8%.
O=C(Cn1ncc(Cl)c(Cl)c1=O)N1CCc2ccccc21 was read as AMA1-RON2 inh -7%, FMDV inh inconclusive, AmpC detergent -6%, Sm TGR inh 16µM* and AmpC inh no detg -7%.
`Cc1cccc(NCc2ccc(O)c3ncccc23)c1C` gave AMA1-RON2 inh -82%, FMDV inh -18%, AmpC detergent 3%, Sm TGR inh 0.11µM* and AmpC inh no detg -14%.
CCOc1ccc(CC(=O)C2=C(N3CCOCC3)CC(C)(C)CC2=O)cc1OCC was read as AMA1-RON2 inh -3%, FMDV inh -6%, AmpC detergent 7%, Sm TGR inh 7.9µM* and AmpC inh no detg -16%.
`Oc1c(Br)cc(Br)cc1/C=N/c1nccs1` gave AMA1-RON2 inh 76%, FMDV inh -10%, AmpC detergent -1%, Sm TGR inh 4µM* and AmpC inh no detg -50%.
Cc1c(C(=O)NCc2nccs2)cnn1-c1ncc2c(n1)-c1ccccc1CC2 was read as FMDV inh 40%.
CC(=O)NN1C(=O)/C(=C\c2ccccc2)SC1=S was read as AMA1-RON2 inh 64%, FMDV inh 2%, AmpC detergent -9%, Sm TGR inh 10% and AmpC inh no detg -16%.
For CCCN1C(=O)/C(=C/c2ccc(C)o2)SC1=Nc1ccc(OC)cc1 the results were AMA1-RON2 inh inconclusive, FMDV inh -20%, AmpC detergent 1%, Sm TGR inh 40µM* and AmpC inh no detg -37%.
Screening CCCCOc1ccc(C(=O)N2CCN(CCc3ccccn3)CC2)cc1 returned FMDV inh 2%, AmpC detergent 0% and Sm TGR inh -7%.
Screening N#CC(C#N)=Cc1ccc(OC(=O)c2ccccn2)cc1 returned AMA1-RON2 inh 6%, FMDV inh 6%, AmpC detergent -4%, Sm TGR inh 8.9µM* and AmpC inh no detg -24%.
Screening Cc1ccc(CCNC(=O)C2CC(=O)N(CCc3ccc(C)cc3)C2)cc1 (stereo not given) returned FMDV inh 8%, AmpC detergent 8% and Sm TGR inh -1%.
Cc1ccc(C(=O)O/N=C(\N)c2ccccn2)c(Cl)c1 was read as AMA1-RON2 inh 48%, FMDV inh 10µM*, AmpC detergent -12%, Sm TGR inh -12% and AmpC inh no detg -4%.
For O=[N+]([O-])c1cc(S(=O)(=O)c2ccc(N3CCCCC3)c([N+](=O)[O-])c2)ccc1N1CCCCC1 the results were AMA1-RON2 inh -20%, FMDV inh -15%, AmpC detergent 2%, Sm TGR inh 1% and AmpC inh no detg 10µM*.
CCCCN(CC)CCCNC(=O)c1cn(CC)c2ccc(S(=O)(=O)N3CCOCC3)cc2c1=O was read as FMDV inh -7%, AmpC detergent 2% and Sm TGR inh 8%.
Cc1nc2ccccc2c(=O)n1-c1cccc(NC(=O)c2cccs2)c1 was read as AMA1-RON2 inh -11%, FMDV inh -17%, AmpC detergent -10%, Sm TGR inh 4% and AmpC inh no detg -14%.
CCCCOC(=O)c1ccc(NC(=O)c2ccc3c(c2)CCN3S(C)(=O)=O)cc1 was read as FMDV inh 35µM*, AmpC detergent 2% and Sm TGR inh 0%.
